The source made the active and inactive calls. Rule for the calls: active = hit-call score of the fitted dose curve at least 0.9, where 1 is the maximum; inactive = score below 0.9.
Legend:
Details in all cases: mRNA level, 48 h; actives raise or lower the signal
[1] = read-out: CFLAR gene, CFLAR (gene 8837); assay: LTEA_HepaRG_CFLAR: Life Technologies and Expression Analysis (LTEA) Assay for CFLAR gene using HepaRG (AID 2283455)
Outline: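 Differentiated HepaRG cells in serum-free induction medium were exposed 48 h in duplicate to eight half-log concentrations up to 100 uM in 0.5% DMSO; mRNA measured by TaqMan qRT-PCR, normalized to ACTB, GAPDH, POLR2A; bidirectional fitting versus DMSO.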

[2] = read-out: Forkhead box O1 (FOXO1), FOXO1 (gene 2308); assay: LTEA_HepaRG_FOXO1: Life Technologies and Expression Analysis (LTEA) Assay for Forkhead box O1 (FOXO1) using HepaRG (AID 2283456)
Outline: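 Differentiated HepaRG cells, in serum-free induction medium with 0.5% DMSO, exposed 48 h in duplicate to 8-point half-log series from 100 uM. FOXO1 mRNA measured by TaqMan qRT-PCR, normalized to ACTB, GAPDH, POLR2A; bidirectional fit versus DMSO.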

[3] = read-out: growth arrest and DNA damage 45 (GADD45A), GADD45A (gene 1647); assay: LTEA_HepaRG_GADD45A: Life Technologies and Expression Analysis (LTEA) Assay for growth arrest and DNA damage 45 (GADD45A) using HepaRG (AID 2283458)
Outline: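 Differentiated HepaRG cells exposed 48 h in serum-free induction medium to 8 concentrations, top 100 uM in half-log steps, 0.5% DMSO. GADD45A mRNA quantified by qRT-PCR, normalized to ACTB, GAPDH and POLR2A; bidirectional fit versus DMSO.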

[4] = read-out: ABC Transporter (ABCB1), ABCB1 (gene 5243); assay: LTEA_HepaRG_ABCB1: Life Technologies and Expression Analysis (LTEA) Assay for ABC Transporter (ABCB1) using HepaRG (AID 2283460)
Outline: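 HepaRG cells exposed in duplicate for 48 h in serum-free induction medium to eight half-log concentrations up to 100 uM in 0.5% DMSO. ABCB1 mRNA quantified by qRT-PCR, normalised to ACTB, GAPDH and POLR2A; fitted bidirectionally versus DMSO.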

[5] = read-out: growth arrest and DNA damage 45 (GADD45B), GADD45B (gene 4616); assay: LTEA_HepaRG_GADD45B: Life Technologies and Expression Analysis (LTEA) Assay for growth arrest and DNA damage 45 (GADD45B) using HepaRG (AID 2283461)
Outline: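 qRT-PCR read-out (Fluidigm TaqMan, housekeeping-normalized) of mRNA change in human HepaRG cells after 48 h chemical exposure; 8-point curve, top 100 uM, half-log steps, 0.5% DMSO vehicle; gain or loss fitted relative to DMSO baseline.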

[6] = read-out: ABC Transporter (ABCC3), ABCC3 (gene 8714); assay: LTEA_HepaRG_ABCC3: Life Technologies and Expression Analysis (LTEA) Assay for ABC Transporter (ABCC3) using HepaRG (AID 2283462)
Outline: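 qRT-PCR read-out of ABCC3 transcript, normalized to three housekeeping genes (ACTB, GAPDH, POLR2A), after 48 h chemical exposure of human HepaRG cells. Eight half-log concentrations, highest 100 uM, in 0.5% DMSO; gain or loss fitted relative to DMSO baseline.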

[7] = read-out: ABC Transporter (ABCB11), ABCB11 (gene 8647); assay: LTEA_HepaRG_ABCB11: Life Technologies and Expression Analysis (LTEA) Assay for ABC Transporter (ABCB11) using HepaRG (AID 2283463)
Outline: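 Differentiated human HepaRG cells in serum-free induction medium, dosed in duplicate for 48 h. Eight-point half-log series from 100 uM in 0.5% DMSO; ABCB11 mRNA by qRT-PCR, normalized to ACTB, GAPDH, POLR2A, fitted bidirectionally versus DMSO.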

[8] = read-out: ABC Transporter (ABCC2), ABCC2 (gene 1244); assay: LTEA_HepaRG_ABCC2: Life Technologies and Expression Analysis (LTEA) Assay for ABC Transporter (ABCC2) using HepaRG (AID 2283464)
Outline: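 qRT-PCR (TaqMan, Fluidigm array) read-out of ABCC2 mRNA, normalized to three housekeeping genes. Differentiated HepaRG cells were treated 48 h in serum-free induction medium with 8-point half-log series from 100 uM in 0.5% DMSO; curves fitted bidirectionally relative to DMSO.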

[9] = read-out: Broad substrate specificity ATP-binding cassette transporter ABCG2 (Homo sapiens) (UniProt Q9UNQ0); assay: LTEA_HepaRG_ABCG2: Life Technologies and Expression Analysis (LTEA) Assay for ABC Transporter (ABCG2) using HepaRG (AID 2283465)
Outline: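 Differentiated HepaRG cells were exposed for 48 h in serum-free induction medium to 8 half-log concentrations, top 100 uM, in 0.5% DMSO. ABCG2 mRNA was measured by qRT-PCR, normalized to ACTB, GAPDH and POLR2A, with bidirectional fitting versus DMSO.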

[10] = read-out: ATP-citrate lyase (ACLY), ACLY (gene 47); assay: LTEA_HepaRG_ACLY: Life Technologies and Expression Analysis (LTEA) Assay for ATP-citrate lyase (ACLY) using HepaRG (AID 2283466)
Outline: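 Differentiated HepaRG cells exposed 48 h in serum-free induction medium to eight half-log concentrations up to 100 uM in 0.5% DMSO, duplicates. Transcript measured by Fluidigm TaqMan qRT-PCR, normalized to ACTB, GAPDH, POLR2A; bidirectional fit versus DMSO.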

[11] = read-out: Alkaline Phosphatase, Placental (ALPP) gene, ALPP (gene 250); assay: LTEA_HepaRG_ALPP: Life Technologies and Expression Analysis (LTEA) Assay for Alkaline Phosphatase, Placental (ALPP) gene using HepaRG (AID 2283468)
Outline: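 qRT-PCR readout of ALPP mRNA (Fluidigm TaqMan), normalized to ACTB/GAPDH/POLR2A, after 48 h chemical exposure of HepaRG cells; 8-point half-log series, top 100 uM, 0.5% DMSO vehicle. Bidirectional curve fit versus DMSO baseline.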

[12] = read-out: Bcl-2 (BAD) gene, BAD (gene 572); assay: LTEA_HepaRG_BAD: Life Technologies and Expression Analysis (LTEA) Assay for Bcl-2 (BAD) gene using HepaRG (AID 2283469)
Outline: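 Differentiated HepaRG cells were exposed in duplicate in 0.5% DMSO for 48 h to eight-point half-log concentrations up to 100 uM. BAD mRNA was measured by Fluidigm TaqMan qRT-PCR, normalized to ACTB, GAPDH and POLR2A, and fitted bidirectionally against DMSO.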

[13] = read-out: Bcl-2 (BAX) gene, BAX (gene 581); assay: LTEA_HepaRG_BAX: Life Technologies and Expression Analysis (LTEA) Assay for Bcl-2 (BAX) gene using HepaRG (AID 2283470)
Outline: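 Differentiated HepaRG cells exposed 48 h in serum-free induction medium, eight half-log concentrations from 100 uM, in duplicate, 0.5% DMSO vehicle. BAX mRNA by TaqMan qRT-PCR, normalised to ACTB, GAPDH and POLR2A.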

[14] = read-out: adenosine kinase (ADK) gene, ADK (gene 132); assay: LTEA_HepaRG_ADK: Life Technologies and Expression Analysis (LTEA) Assay for adenosine kinase (ADK) gene using HepaRG (AID 2283471)
Outline: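 HepaRG (human liver), 48 h chemical exposure, 8-pt half-log series, top 100 uM, 0.5% DMSO vehicle. Readout: ADK mRNA by qRT-PCR vs housekeeping genes; bidirectional curve fit relative to DMSO baseline.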

[15] = read-out: Alpha-fetoprotein (AFP) gene, AFP (gene 174); assay: LTEA_HepaRG_AFP: Life Technologies and Expression Analysis (LTEA) Assay for Alpha-fetoprotein (AFP) gene using HepaRG (AID 2283472)
Outline: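 Differentiated human HepaRG cells exposed 48 h in serum-free induction medium, 8-point half-log series from 100 uM in 0.5% DMSO, duplicate. AFP mRNA by qRT-PCR, normalized to ACTB, GAPDH, POLR2A; bidirectional fit vs DMSO.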

[16] = read-out: Apolipoprotein A-V (APOA5) gene, APOA5 (gene 116519); assay: LTEA_HepaRG_APOA5: Life Technologies and Expression Analysis (LTEA) Assay for Apolipoprotein A-V (APOA5) gene using HepaRG (AID 2283474)
Outline: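 HepaRG, 48 h chemical exposure in serum-free induction medium, 8-pt half-log series (top 100 uM), 0.5% DMSO vehicle, duplicates. Readout: APOA5 mRNA by qRT-PCR, housekeeping-normalized; bidirectional fit vs DMSO baseline.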

[17] = read-out: Peroxisomal acyl-coenzyme A oxidase 1 (ACOX1) gene, ACOX1 (gene 51); assay: LTEA_HepaRG_ACOX1: Life Technologies and Expression Analysis (LTEA) Assay for Peroxisomal acyl-coenzyme A oxidase 1 (ACOX1) gene using HepaRG (AID 2283467)
Outline: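 HepaRG cells, plated 48 h then switched to serum-free induction medium, were exposed in duplicate for 48 h to 8-point half-log concentrations up to 100 uM in 0.5% DMSO. ACOX1 mRNA was measured by qRT-PCR, normalized to ACTB/GAPDH/POLR2A, and fitted bidirectionally versus DMSO.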

BCL2L11 (gene 10018) = assay: LTEA_HepaRG_BCL2L11: Life Technologies and Expression Analysis (LTEA) Assay for Bcl-2 (BCL2L11) gene using HepaRG (AID 2283473)
Outline: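 HepaRG, 48 h exposure, 8-pt half-log series from 100 uM in 0.5% DMSO, duplicates; qRT-PCR (Fluidigm TaqMan) for BCL2L11, housekeeping-normalized; bidirectional curve fit relative to DMSO baseline.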

Measured: AC50

Sequence of Broad substrate specificity ATP-binding cassette transporter ABCG2 (Homo sapiens) (Q9UNQ0 whole entry, looked up): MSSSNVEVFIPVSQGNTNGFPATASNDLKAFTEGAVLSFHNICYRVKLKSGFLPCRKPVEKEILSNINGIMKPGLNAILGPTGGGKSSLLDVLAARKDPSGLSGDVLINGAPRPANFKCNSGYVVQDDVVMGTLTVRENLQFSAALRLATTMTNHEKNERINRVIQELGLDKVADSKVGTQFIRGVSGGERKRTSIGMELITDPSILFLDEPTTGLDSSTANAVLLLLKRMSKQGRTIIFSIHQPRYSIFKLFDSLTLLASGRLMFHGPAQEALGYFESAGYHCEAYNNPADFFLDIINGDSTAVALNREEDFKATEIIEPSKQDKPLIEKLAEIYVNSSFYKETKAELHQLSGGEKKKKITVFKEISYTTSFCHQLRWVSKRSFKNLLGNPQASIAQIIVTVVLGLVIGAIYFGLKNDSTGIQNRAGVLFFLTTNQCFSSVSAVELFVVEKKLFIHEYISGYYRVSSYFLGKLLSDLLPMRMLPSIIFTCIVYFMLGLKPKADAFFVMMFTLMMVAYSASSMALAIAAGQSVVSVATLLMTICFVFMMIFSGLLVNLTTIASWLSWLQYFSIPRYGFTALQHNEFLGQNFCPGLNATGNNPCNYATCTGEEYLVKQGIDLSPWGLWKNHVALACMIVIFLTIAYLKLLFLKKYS

CCCCCCCCCCCCc1ccccc1
inactive: [1] | [2] | [3] | [4] | [5] | [6] | [7] | [8] | [9] | [10] | [11] | [12] | [13] | [14] | [15] | [16]

O=P(OC(CCl)CCl)(OC(CCl)CCl)OC(CCl)CCl
inactive: [1] | [2] | [5] | [6] | [8]
active: [3] 0.21 µM | [4] 78.8 µM | [7] 66.6 µM | [9] 78.5 µM | [10] 75.9 µM | [11] 0.259 µM | [13] 84.5 µM | [14] 272 nM | [15] 15.8 µM | [16] 50 µM

On1ccccc1=S
inactive: [1] | [2] | [3] | [4] | [5] | [6] | [7] | [8] | [9] | [10] | [17] | [11] | [13] | [14] | [15] | [16]

Cc1[nH]cnc1C[C@H]1CCc2c(C)c3ccccc3n2C1=O
inactive: [9] | [11] | [12] | [14]
active: [1] 79.9 µM | [2] 75.4 µM | [3] 62 µM | [4] 68.5 µM | [5] 25.2 µM | [6] 10.6 µM | [7] 22.7 µM | [8] 31.3 µM | [10] 75.6 µM | [17] 54.4 µM | [13] 28 µM | BCL2L11 (gene 10018) 26.6 µM | [16] 19.6 µM

CC(C)=CCC/C(C)=C\CO
inactive: [1] | [2] | [3] | [4] | [5] | [6] | [7] | [8] | [9] | [10] | [11] | [12] | [13] | [14] | [15] | BCL2L11 (gene 10018) | [16]

CC(O)CN(CCN(CC(C)O)CC(C)O)CC(C)O (stereo not drawn)
inactive: [1] | [2] | [3] | [4] | [5] | [6] | [7] | [8] | [9] | [10] | [17] | [11] | [14] | [15] | BCL2L11 (gene 10018) | [16]

CC[C@H]1CC[C@H](NCc2cc3c(cc2OC)[C@H]2C[C@H]2C(=O)N3C)[C@H](c2ccccc2)N1
active: [8] 50 µM | [11] 75.7 µM | [15] 50 µM
inactive: [1] | [2] | [3] | [4] | [5] | [6] | [7] | [9] | [10] | [17] | [13] | [14] | [16]

Source: PubChem BioAssay (EPA / NIEHS)
